Compounds with a hit are over-represented: about 3.8% of the library has one in this group of screens.
FGF22 binding: binders of human FGF22 protein, primary screen, FGF22 synaptogenesis inhibitor project, biophysical, thermal shift, single point. recombinant FGF22 thermal shift, SYPRO orange fluorescence; percent of sucrose octasulfate shift, DMSO zero. activity (Tm shift, normalised), % at 9.99 µM. Fibroblast growth factor 22 (Homo sapiens), Q9HCT0. 340,000 tested, 1.5% active. AID 651658, 2012;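 active = mean Tm shift, scaled 0 neutral to 100 positive control, at about 1.3% or above, every replicate too, limit read from the data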
Ecoli rRNA inh: reduced GFP signal of wild-type E. coli, primary screen, bacterial rRNA inhibitor project, GFP/RFP fluorescence, OD600, single point; E. coli WT GFP vs humanized-ribosome RFP mutants, 24 h; stronger effect = lower value; DMSO median 0, no signal -100; GFP signal change (wild-type ribosome), % (test concentration not listed); 350,000 tested, 1.6% active; AID 720706, 2013;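 active = significant combined selectivity score with lowered wild-type GFP, culture density cut under 30%, mutant RFP and density less affected; inactive = any of these conditions unmet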
ADAM10 inh: human ADAM10 inhibitors, primary screen, biochemical, QFRET, HTS. Disintegrin and metalloproteinase domain-containing protein 10 (Homo sapiens), O14672. recombinant ADAM10, EDANS/DABCYL FRET peptide cleavage, 3 h. inhibition, % at 7 µM. 370,000 tested, 0.62% active. AID 720582, 2013;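 active = inhibition above a per-campaign cutoff equal to the mean of compounds falling between control-based bounds plus 3 SD, cut at about 20% in these data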;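 also: 0% = DMSO wells while the 100% control is not disclosed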
KLK7 zymogen act: proKLK7 zymogen activators, primary screen, biochemical, fluorescence intensity; AID 652039, 2013; Kallikrein-7 (Homo sapiens), P49862; activation, % at 7 µM; 370,000 tested, 0.9% active; purified proKLK7, EDANS-DABCYL substrate fluorescence; 100% is mature enzyme control, 0% vehicle;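 active = activation above the mean of all tested compounds plus 3 SD, computed per campaign excluding outliers beyond control limits, cut at about 13% in these data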
ADAM17 inh: ADAM17 inhibitors, primary screen, biochemical, QFRET. Disintegrin and metalloproteinase domain-containing protein 17 (Homo sapiens), P78536. recombinant ADAM17, EDANS/DABCYL FRET peptide cleavage. inhibition, % at 6.95 µM. 370,000 tested, 0.83% active;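 active = inhibition above the mean of compounds lying between control limits plus 3 SD, set per campaign, cut at about 8.5% in these data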;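 also: 0% = DMSO-only wells as the low control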
Target sequence (P78536 215-824 limits assumed): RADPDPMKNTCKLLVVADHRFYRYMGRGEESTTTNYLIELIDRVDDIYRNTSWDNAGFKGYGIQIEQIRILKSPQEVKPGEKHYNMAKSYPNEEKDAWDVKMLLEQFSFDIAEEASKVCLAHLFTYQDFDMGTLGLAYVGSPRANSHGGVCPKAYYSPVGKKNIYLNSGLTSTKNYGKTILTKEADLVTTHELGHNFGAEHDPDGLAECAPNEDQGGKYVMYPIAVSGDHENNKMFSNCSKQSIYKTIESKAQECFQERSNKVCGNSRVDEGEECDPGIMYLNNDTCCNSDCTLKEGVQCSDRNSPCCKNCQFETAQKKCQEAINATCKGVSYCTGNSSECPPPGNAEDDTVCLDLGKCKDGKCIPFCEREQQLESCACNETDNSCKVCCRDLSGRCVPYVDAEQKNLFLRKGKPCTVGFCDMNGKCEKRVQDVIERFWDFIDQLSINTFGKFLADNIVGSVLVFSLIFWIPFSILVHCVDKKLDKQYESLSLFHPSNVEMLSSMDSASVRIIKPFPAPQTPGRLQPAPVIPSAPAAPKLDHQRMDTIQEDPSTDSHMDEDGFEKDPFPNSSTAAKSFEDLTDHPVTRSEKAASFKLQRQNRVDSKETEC
ADAM10 confirm: human ADAM10 inhibitors, confirmation, biochemical, QFRET, triplicate; inhibition, % at 6.95 µM; shares compounds with ADAM10 inh; 2,100 tested, 1% active; ADAM10 QFRET peptide cleavage, EDANS fluorescence;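 active = inhibition above about 20% chosen separately for each screening run, limit read from the data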;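 also: 0% = DMSO wells and 100% = marimastat wells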
ADAM17 counter: ADAM17 inhibitors, counter-screen for ADAM10 exosite inhibitor project, biochemical, QFRET, high throughput; ADAM17 QFRET peptide cleavage, EDANS fluorescence; 2,100 tested, 0.5% active; shares compounds with ADAM10 inh; inhibition, % at 6.95 µM;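 active = mean triplicate inhibition above the solvent-only control wells' mean plus 3 SD, cut at about 12% in these data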;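 also: 0% = DMSO wells and 100% = marimastat wells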
ADAM10 ctr: ADAM10 inhibitors, counter-screen for ADAM17 exosite inhibitor project, biochemical, FRET, human ADAM10. inhibition, % at 6.95 µM. AID 743256, 2014. recombinant ADAM10, EDANS/DABCYL FRET peptide cleavage, 3 h. 2,900 tested, 47% active. shares compounds with ADAM17 inh;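 active = mean inhibition over the triplicate runs exceeds the activity threshold set in the earlier primary screen, cut at about 20% in these data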;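 also: 0% = DMSO wells and 100% = marimastat wells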
ADAM17 confirm: ADAM17 inhibitors, hit retest, confirmation, biochemical, QFRET peptide cleavage. shares compounds with ADAM17 inh. recombinant ADAM17, EDANS/DABCYL QFRET peptide cleavage. inhibition, % at 6.95 µM. 2,900 tested, 65% active. AID 743257, 2014;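 active = mean inhibition across replicates above the hit cutoff set in the primary screen, cut at about 8.5% in these data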;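 also: 0% = DMSO wells and 100% = marimastat wells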
Numbers without * were called inactive.

`c1ccc(CN2CCC(Nc3nc(-c4ccccc4)nc4ccccc34)CC2)cc1` gave ADAM10 inh 20.9*, KLK7 zymogen act 0.1, ADAM17 inh 8.9*, ADAM10 confirm 8.2, ADAM17 counter 3.5, ADAM10 ctr 21.8* and ADAM17 confirm 14.8*.
`COc1cccc(OC)c1C(=O)OCC(=O)Nc1ccc(OC(F)(F)F)cc1` gave ADAM10 inh 27.3*, KLK7 zymogen act 0.3, ADAM17 inh 10.3*, ADAM10 confirm 1.7, ADAM17 counter -0.1, ADAM10 ctr 1.9 and ADAM17 confirm 6.1.
Cc1onc(-c2ccccc2)c1C(=O)OCC(=O)Nc1ccc(OC(F)(F)F)cc1 was read as FGF22 binding 0.2, ADAM10 inh 24.8*, KLK7 zymogen act 0.4, ADAM17 inh 9.4*, ADAM10 confirm 3.9, ADAM17 counter 1.3, ADAM10 ctr 32.6* and ADAM17 confirm 17.2*.
For CSc1ccccc1OCc1cc(C(=O)N2CCc3[nH]cnc3C2c2ccccn2)no1 (centres undefined) the results were FGF22 binding -0.1, Ecoli rRNA inh 3.9, ADAM10 inh 25.3*, KLK7 zymogen act -0.8, ADAM17 inh 10.9*, ADAM10 confirm 8.0, ADAM17 counter 3.5, ADAM10 ctr -1.3 and ADAM17 confirm 2.4.
Screening CCOC(=O)N1CCC(NC(=O)c2cc(S(=O)(=O)NCCc3ccccc3)ccc2F)CC1 returned FGF22 binding -0.1, Ecoli rRNA inh -9.9, ADAM10 inh -6.1, KLK7 zymogen act 0.2 and ADAM17 inh 3.2.
N#CC1=C(N)NC(SCC(=O)c2ccc(Br)cc2)=C(C#N)C12CCCCC2 was read as FGF22 binding 0.0, Ecoli rRNA inh -47.5, ADAM10 inh 21.8*, KLK7 zymogen act -0.1, ADAM17 inh 12.6*, ADAM10 confirm 5.3, ADAM17 counter 0.7, ADAM10 ctr 41.7* and ADAM17 confirm 18.6*.
Screening Cc1coc2c(C)c3oc(=O)c(CCC(=O)NCCC(=O)O)c(C)c3cc12 returned FGF22 binding 0.3, Ecoli rRNA inh 0.3, ADAM10 inh -61.8, KLK7 zymogen act 7.7 and ADAM17 inh -26.3.
Screening COc1ccc2c3c([nH]c2c1)[C@@H](CO)N(C(=O)Cc1ccccc1)CC31CCN(C(=O)Cc2ccccc2)CC1 returned Ecoli rRNA inh 1.5.
CNC(=O)C[C@@H]1CC[C@@H]2[C@@H](COc3ccc(NC(=O)c4cc(C)on4)cc3C(=O)N2C)O1 was read as FGF22 binding -0.1 and Ecoli rRNA inh -0.5.
Screening CC(O)(c1ccc(F)c(F)c1)c1nc(-c2cc3ccccc3o2)cs1 (centres undefined) returned FGF22 binding -0.3, Ecoli rRNA inh -37.5, ADAM10 inh 27.2*, KLK7 zymogen act 0.1, ADAM17 inh 9.6*, ADAM10 confirm 12.4, ADAM17 counter 3.3, ADAM10 ctr 36.4* and ADAM17 confirm 18.1*.
`Cc1cccc(NC(=S)N/N=C/c2ccc([N+](=O)[O-])s2)c1` gave ADAM10 inh 25.9*, KLK7 zymogen act 0.4, ADAM17 inh 13.0*, ADAM10 confirm 7.5, ADAM17 counter 4.0, ADAM10 ctr 22.8* and ADAM17 confirm 15.3*.
CC[C@@]12C(=O)N(c3cccc(Br)c3)C(=O)N1[C@H](c1ccc(F)cc1)[C@@H]1C(=O)N(C3CCCCC3)C(=O)[C@@H]12 was read as FGF22 binding 0.2, Ecoli rRNA inh 16.8, ADAM10 inh 25.6*, KLK7 zymogen act 0.2, ADAM17 inh 10.7*, ADAM10 confirm 7.1, ADAM17 counter 2.1, ADAM10 ctr 19.9* and ADAM17 confirm 14.2*.
Screening C=CC[C@@H](CC(=O)N(CCO)Cc1ccccc1)C(=O)NC[C@H](OC(=O)[C@@H](CC=C)Cc1ccc(F)cc1)c1ccccc1 returned FGF22 binding -0.2, Ecoli rRNA inh -4.8, ADAM10 inh 26.0*, KLK7 zymogen act 0.7, ADAM17 inh 12.8*, ADAM10 confirm 7.2, ADAM17 counter 2.3, ADAM10 ctr 34.5* and ADAM17 confirm 18.7*.
C[C@@H]1CN([C@@H](C)CO)C(=O)c2cc(NC(=O)NC3CCCCC3)ccc2O[C@@H](C)CCCCO[C@@H]1CN(C)C(=O)Cc1ccccc1 was read as FGF22 binding 0.0 and Ecoli rRNA inh -0.7.
Screening COc1cc(/C=N/O)cc(Br)c1OCc1ccc(Cl)cc1 returned Ecoli rRNA inh -22.1, ADAM10 inh 21.4*, KLK7 zymogen act -0.2, ADAM17 inh 8.9*, ADAM10 confirm 13.2, ADAM17 counter 3.1, ADAM10 ctr 21.0* and ADAM17 confirm 10.7*.
COc1cc(OC)cc(C(=O)NNC(=O)c2ccccn2)c1 was read as FGF22 binding 0.2, Ecoli rRNA inh -32.6, ADAM10 inh 2.7, KLK7 zymogen act -0.1 and ADAM17 inh 1.2.
For Cc1ccc(NC(=O)c2cc(S(=O)(=O)NCCc3ccccc3)ccc2F)cc1Cl the results were ADAM10 inh 22.9*, KLK7 zymogen act 0.0, ADAM17 inh 15.7*, ADAM10 confirm 10.2, ADAM17 counter 3.3, ADAM10 ctr 23.9* and ADAM17 confirm 14.3*.
C[C@H](CO)N1C[C@H](C)[C@H](CN(C)S(=O)(=O)c2ccccc2)OCCCC[C@H](C)Oc2ccc(NC(=O)NC3CCCCC3)cc2C1=O was read as FGF22 binding -0.2 and Ecoli rRNA inh 0.0.
